60 sequences from the OligoGym collection can be followed below.

Among the targets are MUDENG; MUL1; MUM1L1; MUC4; MYST4; NCSTN; NKPD1; NLGN1; NLRP3; NLRP2.
Common to all, as to experiment: pooled miR-30 sensor sort-seq; sequence = guide strand
What all share (settings): shRNA
Note: reference of the scale not given here.

TAGTTTTGTATTCCAAATGTGT came in with a sensor-assay potency score (higher = more potent) with MUDENG of -0.698.
For the sequence TATAACAGCATAAGGCACGCAT, the sensor-assay potency score (higher = more potent) with MUL1 is -0.0376.
For the sequence TAACACATGCACTTTCCTCTTT, in the assay with MUM1L1, the sensor-assay potency score (higher = more potent) is -0.0342.
On the same count and under the same terms, under TTGTGGTACATTTTGAGACAGC stands -1.11; under TTTGATTGCAGACTTCTTGTAA, 0.165.
In the assay with MUDENG, TTCTTAGTTGTACTTCTTCCTC returned a sensor-assay potency score (higher = more potent) of -1.23.
On to TAACTGGGTAACTAATATCAGC, for which the sensor-assay potency score (higher = more potent) with MUM1L1 was -1.56.
Consider TTGAATGACTCTAAAGGTGGAG, for which, in the assay with MUDENG, the sensor-assay potency score (higher = more potent) worked out at 0.345.
In the case of TATTTCTGATATTTAAACCAGA, in the assay with MUM1L1, the sensor-assay potency score (higher = more potent) is -0.575.
In the assay with MUM1L1, TTGAGATTTATTTAGGATCTTT displayed a sensor-assay potency score (higher = more potent) of -0.143.
The sequence TAAGATCCTAAAATGAAGCTTT yielded a sensor-assay potency score (higher = more potent) with MUDENG of 0.347.
Regarding TTCAGGAAGTCAATGACCGGGC, the sensor-assay potency score (higher = more potent) with MUC4 is -0.298.
For TAACAGACCGCACAGCTCCTTC, the sensor-assay potency score (higher = more potent) with MUL1 is -0.691.
Consider TTTGTTTCTCTTTACAATCAAA, for which, in the assay with MUM1L1, the sensor-assay potency score (higher = more potent) is -1.34.
In the assay with MUL1, TTGAGCTCTTGGGAGACCCGGG gave a sensor-assay potency score (higher = more potent) of -0.319.
On to TTGGTGGGGAGACTCAAGCTGA, for which the sensor-assay potency score (higher = more potent) with MUDENG was -1.09.
The same measure, in the same setting: in the case of TTGAACTGAATGCTGATCTGCA it was 0.719.
TTTAGCTCCCTTGAGCTCTTGG gave a sensor-assay potency score (higher = more potent) with MUL1 of -0.00208.
Consider TAGATGGAGAAGGACACACAGC, for which the sensor-assay potency score (higher = more potent) with MUC4 is -1.17.
For the sequence TACTCTTTAAATCTTCACCCAA, in the assay with MUL1, the sensor-assay potency score (higher = more potent) is -0.305.
On to TTTGTTTCCACTTCACTTGGAA, for which the sensor-assay potency score (higher = more potent) in the assay with MUM1L1 was 0.402.
Consider TTGTGAGTAGAAAACAGGGGTG, for which, in the assay with MUC4, the sensor-assay potency score (higher = more potent) was -0.53.
On to TTAGATACTTTGCTTCAGCTGC, for which, in the assay with MUM1L1, the sensor-assay potency score (higher = more potent) is -0.267.
In the assay with MUL1, TTAACAGACCGCACAGCTCCTT came in with a sensor-assay potency score (higher = more potent) of -0.45.
In the case of TAAACCAGACTATCATTCCTGT, the sensor-assay potency score (higher = more potent) with MUM1L1 is -0.0642.
Consider TATCCTGAAGTGGAGATCCATT, for which, in the assay with MUDENG, the sensor-assay potency score (higher = more potent) was -1.27.
Still for that read-out and setting: under TAACATTTGGCATGATTCCTTC stands -0.439.
For TAACTGACACCATCCAAGGTGG, in the assay with MUC4, the sensor-assay potency score (higher = more potent) is -0.587.
The same measure, in the same setting: under TTTGTCATCTTTCTAATCCAAG stands -1.23.
The sequence TTACTGTTAGCACAACACTTGT registered a sensor-assay potency score (higher = more potent) with MYST4 of -0.946.
Still for that read-out and setting: under TTACAGACAACAATCGTTGCTT stands 0.972.
Regarding TGAGTCAACATTCTCTAACTGC, the sensor-assay potency score (higher = more potent) in the assay with NCSTN was 0.0625.
Still for that read-out and setting: in the case of TTGGAGTAAACACCAAACCCAT it was -1.26.
Turning to TACTCGTAGAGGCAGTCGCGCT, the sensor-assay potency score (higher = more potent) with NKPD1 was -1.54.
The same measure, in the same setting: in the case of TAGATCTCCAGGAAGCACAGGA it was 0.323.
Same read-out and setting: under TTGTCGGGCACGTACTCGTAGA stands -1.44.
Sequence TAAATTTCCAGTACCTTCCATA gave a sensor-assay potency score (higher = more potent) in the assay with NLGN1 of -0.487.
Turning to AGGAACTGCAGCTTGGTGCGGC, the sensor-assay potency score (higher = more potent) with NKPD1 was -1.31.
Sequence TCAAACAGCAACTCCATCTTAA yielded a sensor-assay potency score (higher = more potent) in the assay with NLRP3 of -0.477.
For TAGATCCACATGGTCTGCCTTC, in the assay with NLRP3, the sensor-assay potency score (higher = more potent) was -0.905.
Sequence TTGCTCGTTGAAAAAGTCCTTT showed a sensor-assay potency score (higher = more potent) with NLGN1 of -0.525.
Turning to TTACAGTCTTGTGACCTCGAAG, the sensor-assay potency score (higher = more potent) with NLRP2 is -1.08.
In the assay with NLRP3, TTGAAGTCGATCATTAGCGTGG had a sensor-assay potency score (higher = more potent) of 0.548.
TATTTCTTTGAACTGAGCCATC: in the assay with NLRP2, the sensor-assay potency score (higher = more potent) was -1.26.
TTGAGCGCGCTGACGGCTCGGA returned a sensor-assay potency score (higher = more potent) with NKPD1 of -0.211.
Take AAAAGGAACTGCACGTTCCTGC: in the assay with NKPD1, the sensor-assay potency score (higher = more potent) was -0.361.
Turning to TTCTGTTTTGAAGCGCTCCAGC, in the assay with NLRP2, the sensor-assay potency score (higher = more potent) is -0.763.
Still for that read-out and setting: in the case of TTCAATATATACCTGCACCTAT it was -0.184; in that of TACAACTTATGTCGCATCGCAG, -0.571.
On the same count and under the same terms, under AAGTCATCTATTTTCAACCTGA stands 0.0295.
In turn, TTTTTGAACACCACTCTCTGGA displayed a sensor-assay potency score (higher = more potent) with NLRP2 of 0.671.
TAACATTATATCATAGTTGAGA: in the assay with NLGN1, the sensor-assay potency score (higher = more potent) is -0.468.
Consider TTTTGGAACAGGTTCATCCTCA, for which the sensor-assay potency score (higher = more potent) with NLRP3 is -0.144.
Sequence TATACCTGCACCTATTGTCTTT registered a sensor-assay potency score (higher = more potent) with NLRP2 of -0.461.
On to TTTATTTCACACAATGACCAGT, for which the sensor-assay potency score (higher = more potent) with NLGN1 was 0.0352.
For the sequence TTTCTGTAAACGCTTGTGCTTC, in the assay with NLRP2, the sensor-assay potency score (higher = more potent) is -0.408.
TTGTTGTTTGGGATCATCCTGC: the sensor-assay potency score (higher = more potent) in the assay with NLGN1 amounted to 0.229.
As for TTTTTCTTCTATTTCTTCCAGC, the sensor-assay potency score (higher = more potent) in the assay with NLRP2 was -0.106.
Sequence TGAGGTACCAACTCCAACCAGA registered a sensor-assay potency score (higher = more potent) with NLGN1 of 0.0181.
Sequence TTCTCATAAAGGTCTCTCCTGT returned a sensor-assay potency score (higher = more potent) in the assay with NLRP3 of -0.131.
